# Measurements reported in PubChem BioAssay AID2718 (Broad Institute, 2010).
# About 480 (0.15%) of roughly 320,000 compounds were called active. Another 1% or so got no clear call; they are omitted. The sample holds actives, similar compounds and a random draw of the others, so the mix is not that of the screen. Unmarked numbers belong to inactive results. No stated cut-off is given here; in the data, active means inhibition above about 26% (passing the limit was not always enough); inconclusive means no clear call, values can overlap the other calls.
# Target: Histone deacetylase 3 (Homo sapiens) (UniProt O15379)
# Assay: HDAC3 deacetylase inhibitors, primary screen, biochemical, fluorescence, cell-free homogeneous (AID 2718)
# Conditions: recombinant HDAC3, fluorogenic peptide/trypsin coupled, at 8.3 µM, stronger effect = higher value
# Histone deacetylase 3 (Homo sapiens), sequence (O15379 whole entry, looked up): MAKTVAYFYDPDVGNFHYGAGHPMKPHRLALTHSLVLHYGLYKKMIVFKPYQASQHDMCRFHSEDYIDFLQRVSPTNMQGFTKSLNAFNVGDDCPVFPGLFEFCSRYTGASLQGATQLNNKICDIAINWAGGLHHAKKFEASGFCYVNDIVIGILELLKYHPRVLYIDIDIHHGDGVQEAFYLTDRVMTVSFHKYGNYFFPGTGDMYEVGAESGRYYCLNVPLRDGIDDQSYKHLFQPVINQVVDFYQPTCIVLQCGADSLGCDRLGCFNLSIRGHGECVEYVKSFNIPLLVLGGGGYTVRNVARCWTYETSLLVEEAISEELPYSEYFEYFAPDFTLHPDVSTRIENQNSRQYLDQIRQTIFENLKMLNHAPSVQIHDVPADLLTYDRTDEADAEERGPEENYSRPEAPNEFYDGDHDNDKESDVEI
row,SMILES,inhibition
1,Cc1ccc(-c2nc(-c3cccnc3)sc2CC(=O)Nc2ccc(C)c(Cl)c2)cc1,6.66%
2,COc1ccc(-c2c(-c3cc(OC)cc(OC)c3)n(C)c3ccc(-c4ccn[nH]4)cc23)cc1,-1.8%
3,O=C(COC(=O)c1cccc(Cl)c1)NC(=O)NCc1ccccc1,1.01%
4,CN(C(=O)CSc1cccc[n+]1[O-])C1CCCCC1,-0.125%
5,O=C(CNC(=O)c1ccccc1F)OCC(=O)c1c[nH]c2ccccc12,1.43%
6,CN(C(=O)c1cccc(NC(=O)C2CCN(C(=O)OC(C)(C)C)CC2)c1)C1CCC1,-2.89%
7,CN1C(=O)[C@H]2[C@@H](/C=C/c3ccccc3)N3C(=O)CN(Cc4ccc(-c5ccccc5)cc4)C(=O)[C@@]3(C)[C@H]2C1=O,6.83%
8,CCCC1CCC(=NNC(=S)NCCc2ccccc2)CC1 (configuration not stated),-4.85%
9,CC(OC(=O)c1cc2ccccc2[nH]1)C(=O)N(C)c1ccccc1 (configuration not stated),-8.32%
10,COC(=O)[C@]1(CC(C)C)N[C@H](c2ccc(SC3CCCCC3)cc2)[C@@H]2C(=O)N(C)C(=O)[C@@H]21,16%
11,CCC(CO)Oc1cc(NC(=O)c2cccc(F)c2)c2ncn(C(C)C)c2c1 (configuration not stated),-0.176%
12,C=CCC[C@H](Cc1ccc(F)cc1)C(=O)OC[C@@H](NC(=O)[C@@H](CC=C)CC(=O)N[C@H](CO)Cc1ccccc1)C(C)(C)C,41.7% (active)
13,CCOc1ccc(N2C(=O)CC(N(O)c3ccccc3)C2=O)cc1 (configuration not stated),-2.22%
14,COCCNC(=O)CCCN1C(=O)c2ccccc2Sc2ncccc21,2.45%
15,CN(C(=O)c1ccccc1)c1nccnc1C#N,2.83%
16,CSc1cccc(NC(=S)N(C(C)C)C(C)c2ccccn2)c1 (configuration not stated),-0.0363%
17,NC[C@H](Cc1ccccc1)NCCc1cc(C(F)(F)F)cc(C(F)(F)F)c1,3.54%
18,N=c1c2c3c(sc2ncn1N)CCCC3,9.19%
19,COc1ccc2nc3n(c(=O)c2c1)-c1ccc(Cl)cc1C(=O)NC3Cc1ccccc1 (configuration not stated),-1.2%
20,Cc1ccc(C(=O)NNC(=O)CSc2nnc3ccccn23)cc1,-19.4%
21,CC(C)(C)OC(=O)C[C@@H]1C/C=C\C[C@H](CC(=O)N[C@@H](CO)Cc2ccccc2)C(=O)N[C@H](Cc2ccccc2)COC1=O,-0.452%
22,CCOc1cc(C(C(=O)NCC2CCCO2)N(C(=O)Cn2nnc3ccccc32)c2cccc(OC)c2)ccc1O (configuration not stated),-5.33%

row,SMILES,inhibition
1,Cc1cccc(NC(=O)c2ccc(S(=O)(=O)N(C)c3ccccc3)cc2)n1,2.21%
2,CC(=O)c1cccc(OCC(=O)OCC(=O)Nc2cc(S(=O)(=O)N3CCCCC3)ccc2C)c1,0.557%
3,CCOC(=O)C1Cn2c(nc3c(c2=O)C(C)(CC)Cc2ccccc2-3)S1 (configuration not stated),-2.26%
4,O=C(N/N=C\c1ccc(-c2ccc(Cl)c(Cl)c2)o1)C(=O)N1CCCC1,-2.85%
5,COc1ccc(OCC(=O)Nc2ccc(N3CCC(C)CC3)cc2)cc1,5.48%
6,Cc1ccc(C(=O)N2CCC(n3nccc3NC(=O)Nc3cccc(F)c3)CC2)cn1,4.68%
7,COC(=O)c1nc(NC(=O)c2ccc(Cl)cc2)n[nH]1,7.09%
8,COc1cccc(NC(=O)C2c3cc(OC)c(OC)cc3C(=O)N(C)C2c2cccnc2)c1 (configuration not stated),35.6% (active)
9,COc1ccc(NC(=O)CNC(=O)Cn2ccc3ccccc3c2=O)c(OC)c1,-0.211%
10,O=C(Nc1nnc(-c2ccccc2)o1)c1cccc(S(=O)(=O)N2CCOCC2)c1,-1.1%
11,COc1ccc(S(=O)(=O)N(C)C[C@@H]2Oc3ccc(NC(=O)Nc4c(C)noc4C)cc3C(=O)N([C@H](C)CO)C[C@@H]2C)cc1,-1.76%
12,COc1cc(NC(=O)c2[nH]cnc2C(N)=O)cc(C(=O)Nc2cccc(C(F)(F)F)c2)c1,-8.89%
13,Cc1ccc(NC(=O)CN(C)C(=O)c2ccc(Cl)c(S(=O)(=O)NCc3ccco3)c2)cc1,1.2%
14,Cc1[nH]c2ccccc2c1SCC(=O)Nc1nccs1,-0.0176%
15,CC(C)n1cnc2c(NCc3ccccc3)cc(N[C@@H](CO)Cc3ccccc3)cc21,11.4%
16,O=C(OCC(=O)N1CCCCCC1)c1ccc(Br)c(S(=O)(=O)N2CCOCC2)c1,-0.213%
17,CC(C)(C)NC(=O)NC(=O)COC(=O)C1c2ccccc2Oc2ccccc21,-4.96%
18,O=C(CCNC(=O)c1ccccc1)NN=Cc1ccc(Br)o1,4.25%
19,O=C(NCc1ccc2c(c1)OCO2)c1c(-c2ccsc2)sc2ccccc12,4.88%
20,Clc1ccc2nc(CSc3ccccc3)cn2c1,10.1%
21,CCCCOc1ccc(N(CC(=O)NCC2CCCO2)C(=O)CCC(=O)Nc2cc(C)ccn2)cc1 (configuration not stated),1.38%
22,Cc1cc(NC(=O)CSc2nnc(-c3ccco3)n2N)no1,2.85%

row,SMILES,inhibition
1,COc1ccc(CCNC(=O)CN2C(=O)COc3ccc(S(=O)(=O)N4CCCC4)cc32)cc1OC,-4.05%
2,Cc1ccc(C)c(S(=O)(=O)N2CCN(c3ncnc4sccc34)CC2)c1,8.6%
3,O=C1N(c2ccccc2)C(=Nc2ccccc2)SC12CC2,1.18%
4,CCOc1ccc(NS(=O)(=O)c2cc(C)c(C)cc2C)cc1,2.58%
5,CCCCn1c(N)c(N(CCOC)C(=O)COc2c(C)cccc2C)c(=O)[nH]c1=O,-1.76%
6,O=C(Cc1ccccc1)Nc1c(Cl)ccc2nsnc12,2.55%
7,Nc1ccc(N=Nc2ccccc2Cl)c(N)n1,14.3%
8,COc1ccc2sc(-c3ccc(S(C)(=O)=O)cc3)c(C#Cc3cncn3C)c2c1,-6.51%
9,CCOC(=O)c1ccc(N2C(=O)CC(N(C)Cc3ccccc3)C2=O)cc1 (configuration not stated),-1.1%
10,Nn1c(SCC(=O)NC2CCCc3ccccc32)nnc1C1CC1 (configuration not stated),2.63%
11,COc1ccc(-c2n[nH]c(C)c2-c2ccccc2OC)c(O)c1,-1.09%
12,O=C(COc1ccc(F)cc1Br)NCC1COc2ccccc2O1 (configuration not stated),-3.53%
13,Fc1cnc(N2CCOCC2)nc1NCc1ccccc1,-0.33%
14,O=C(N=C1SC2CS(=O)(=O)CC2N1c1ccccc1)c1ccccc1 (configuration not stated),3.67%
15,CCCCCCC(=O)N(O)C1CC(=O)N(c2ccccc2)C1=O (configuration not stated),78.3% (active)
16,COc1cc(C2CC(=O)N3CN(Cc4ccccc4)CSC3=C2C#N)ccc1OCc1ccccc1 (configuration not stated),33.1% (active)
17,O=C(Nc1cc(S(=O)(=O)Nc2ccc(Cl)cc2)ccc1O)c1ccc(F)cc1F,8.91%
18,Cn1c(NC(=O)c2ccccc2)nc2ccccc21,9.99%
19,COc1ccc(NC(=O)N(C)C[C@H]2Oc3ccc(NC(=O)C4CC4)cc3C(=O)N([C@H](C)CO)C[C@@H]2C)cc1,2.07%
20,CCN(C(=O)CSc1nnnn1-c1ccc(OC)cc1)C1CCS(=O)(=O)C1 (configuration not stated),-1.21%
21,C=CC[C@H](CC(=O)N(CCO)Cc1ccccc1)C(=O)N[C@@H](COC(=O)[C@@H](CC=C)Cc1ccc(F)cc1)Cc1ccccc1,40.9% (active)
22,CCOc1cc2c(cc1OCC)C(C(=O)O)C(c1ccc(OC)c(O)c1)N(C)C2=O (configuration not stated),-1.3%

row,SMILES,inhibition
1,O=C(NCc1ccccc1)C1=C[C@@H](c2ccc(C(F)(F)F)cc2)C[C@@H](OCc2ccc(CO)cc2)O1,21.1%
2,Nn1c(SCC(=O)Nc2ccc3c(c2)CCC3)nnc1C1CC1,1.79%
3,C=CCC[C@@H](Cc1ccc(F)cc1)C(=O)O[C@H](CNC(=O)[C@H](CC=C)CC(=O)N(CCO)Cc1ccccc1)c1ccccc1,48.4% (active)
4,CC1Sc2ccc(C(=O)NCc3ccccc3Cl)cc2NC1=O (configuration not stated),3.12%
5,C=CC[C@@H](CC(=O)N[C@@H](CO)Cc1ccccc1)C(=O)NCCOC(=O)[C@@H](CC=C)CC(=O)OC(C)(C)C,0.71%
6,C=CC[C@H](CC(=O)OC(C)(C)C)C(=O)OC[C@H]1CCCN1C(=O)[C@H](CC=C)CC(=O)N(CCO)Cc1ccccc1,1.66%
7,C[C@H](CO)N1C[C@H](C)[C@@H](CN(C)C(=O)Nc2ccc3c(c2)OCO3)Oc2c(cccc2N(C)C)C1=O,-8.66%
8,Cc1ccc(NC(=O)C2CC2)cc1S(=O)(=O)N1CCOCC1,1.59%
9,COc1ccc(C(=O)OCc2cc(=O)n3ccsc3n2)cc1F,0.474%
10,CC1(C)CC(=O)C=C(c2ccc(Cl)c(C(F)(F)F)c2)C1,3.15%
11,COc1ccc2nc3n(c(=O)c2c1)-c1cc(C)ccc1C(=O)NC3Cc1ccc(O)cc1 (configuration not stated),4.49%
12,O=C(CN1CCN(C(=S)NC2CCCC2)CC1)Nc1ccc(Oc2ccccc2)cc1,-5.51%
13,COc1cc(NC(=O)CN2C(=O)NC(C)(c3ccc(OC(F)F)cc3)C2=O)cc(OC)c1OC (configuration not stated),5.68%
14,Cc1ccc(NS(=O)(=O)c2ccc(C(=O)NCCCN3CCOCC3)cc2)cc1,-2.45%
15,COc1ccccc1-c1sc2ccccc2c1C#CC1(O)CCCCC1,14.4%
16,COc1ccc(C(=O)COC(=O)C(O)c2ccccc2)c(OC)c1 (configuration not stated),8.77%
17,CC(C)Cn1c(SCC(=O)Nc2ccc(Cl)cc2F)nc(O)cc1=O,8.68%
18,O=C(Cn1cnc2c(OCc3ccccc3)ncnc21)NCCCn1ccnc1,-4.2%
19,CCNC(=S)N(CCN(CC)CC)Cc1cc2cc3c(cc2[nH]c1=O)OCCO3,-18.5%
20,COc1ccc(C(=O)n2nc(C)c(Br)c2C)cc1OC,38.4% (active)
21,CNS(=O)(=O)c1cccc(C(=O)OCC(=O)N2c3ccccc3NC(=O)C2(C)C)c1,4.33%
